# Measurements as given in article PMC7862700, “An all-to-all approach to the identification of sequence-specific readers for epigenetic DNA modifications on cytosine”.
# Columns and labels:
# Assay in all cases: DAPPL (digital affinity profiling via proximity ligation, sequencing); 10 mM Tris-HCl pH 7.5, 50 mM NaCl, 1 mM DTT, 4% glycerol, room temperature, 30 min; GST-TFs on glutathione beads, 16-mer random dsDNA library, 0.1% formaldehyde crosslink after washing; high values mean tight binding
# FEV = biological target: T1, FEV (Homo sapiens, UniProt Q99581 1-238); details: protein: recombinant; tags: N-terminal GST; dsDNA, one strand shown
# T1 sequence: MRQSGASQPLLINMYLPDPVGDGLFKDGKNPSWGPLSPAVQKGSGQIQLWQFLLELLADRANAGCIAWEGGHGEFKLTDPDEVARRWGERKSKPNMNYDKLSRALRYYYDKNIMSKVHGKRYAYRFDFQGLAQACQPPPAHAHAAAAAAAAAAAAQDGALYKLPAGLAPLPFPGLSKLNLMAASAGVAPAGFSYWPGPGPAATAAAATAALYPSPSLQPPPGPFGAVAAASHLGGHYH
# Method in brief: (§1)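 In yeast, human transcription factors were expressed with a GST fusion, then pulled down on glutathione beads and given DNA barcodes. Pooled with a tag-only sample, they were exposed to 200 nmole of a 16-mer random double-stranded DNA library (Tris/NaCl/DTT/glycerol buffer, room temperature, 30 min), washed, crosslinked with 0.1% formaldehyde, proximity-ligated using BsaI/T4 ligase for 1 h at 37 °C, PCR-amplified and read on an Illumina NextSeq500. Each hexamer's frequency of reads for a factor, divided by the matching frequency for the tag-only sample, gives the binding signal.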
# ETV5 = ETV5 (Homo sapiens, UniProt P41161 1-510); details: protein: recombinant; tags: N-terminal GST; dsDNA, one strand shown
# Method in brief: as §1
# HSF1 = HSF1 (Homo sapiens, UniProt Q00613 1-529); details: protein: recombinant; tags: N-terminal GST; chain copies: 3; dsDNA, one strand shown
# Method in brief: as §1
# SPIC = biological target: T2, SPIC (Homo sapiens, UniProt Q8N5J4 1-248); details: protein: recombinant; tags: N-terminal GST; dsDNA, one strand shown
# T2 sequence: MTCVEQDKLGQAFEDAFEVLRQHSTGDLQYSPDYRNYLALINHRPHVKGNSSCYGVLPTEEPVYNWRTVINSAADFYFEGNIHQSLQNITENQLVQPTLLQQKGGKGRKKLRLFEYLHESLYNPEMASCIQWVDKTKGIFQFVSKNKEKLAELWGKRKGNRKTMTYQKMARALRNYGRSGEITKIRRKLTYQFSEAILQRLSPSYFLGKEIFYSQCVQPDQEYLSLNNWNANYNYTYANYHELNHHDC
# Method in brief: as §1
# ELF4 = ELF4 (Homo sapiens, UniProt Q99607 1-663); details: protein: recombinant; tags: N-terminal GST; dsDNA, one strand shown
# Method in brief: as §1
# ELK4 = biological target: T3, ELK4 (Homo sapiens, UniProt P28324-2 1-405); details: protein: recombinant; tags: N-terminal GST; dsDNA, one strand shown
# T3 sequence: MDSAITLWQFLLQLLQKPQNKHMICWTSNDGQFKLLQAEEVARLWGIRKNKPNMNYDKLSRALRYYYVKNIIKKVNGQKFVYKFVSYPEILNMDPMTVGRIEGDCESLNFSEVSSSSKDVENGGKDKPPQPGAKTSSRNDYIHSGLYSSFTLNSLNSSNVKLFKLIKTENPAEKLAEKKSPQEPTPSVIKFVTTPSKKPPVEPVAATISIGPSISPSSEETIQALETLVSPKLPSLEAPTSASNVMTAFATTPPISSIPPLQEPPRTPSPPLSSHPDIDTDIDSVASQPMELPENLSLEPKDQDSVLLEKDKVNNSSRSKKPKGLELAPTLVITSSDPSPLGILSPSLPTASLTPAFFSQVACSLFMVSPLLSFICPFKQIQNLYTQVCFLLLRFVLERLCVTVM
# Method in brief: as §1
# ETV2 = biological target: T4, ETV2 (Homo sapiens, UniProt O00321 1-342); details: protein: recombinant; tags: N-terminal GST; dsDNA, one strand shown
# T4 sequence: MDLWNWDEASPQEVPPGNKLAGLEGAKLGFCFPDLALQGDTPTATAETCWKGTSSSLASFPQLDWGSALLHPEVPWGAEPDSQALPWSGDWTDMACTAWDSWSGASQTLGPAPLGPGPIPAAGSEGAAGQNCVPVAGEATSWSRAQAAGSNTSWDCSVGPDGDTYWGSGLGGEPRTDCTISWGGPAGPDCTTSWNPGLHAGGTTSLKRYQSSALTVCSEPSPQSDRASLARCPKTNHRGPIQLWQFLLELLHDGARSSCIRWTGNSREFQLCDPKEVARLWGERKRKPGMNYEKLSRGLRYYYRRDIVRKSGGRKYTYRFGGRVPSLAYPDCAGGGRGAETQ
# Method in brief: as §1
# ELF3 = biological target: T5, ELF3 (Homo sapiens, UniProt P78545 1-371); details: protein: recombinant; tags: N-terminal GST; dsDNA, one strand shown
# T5 sequence: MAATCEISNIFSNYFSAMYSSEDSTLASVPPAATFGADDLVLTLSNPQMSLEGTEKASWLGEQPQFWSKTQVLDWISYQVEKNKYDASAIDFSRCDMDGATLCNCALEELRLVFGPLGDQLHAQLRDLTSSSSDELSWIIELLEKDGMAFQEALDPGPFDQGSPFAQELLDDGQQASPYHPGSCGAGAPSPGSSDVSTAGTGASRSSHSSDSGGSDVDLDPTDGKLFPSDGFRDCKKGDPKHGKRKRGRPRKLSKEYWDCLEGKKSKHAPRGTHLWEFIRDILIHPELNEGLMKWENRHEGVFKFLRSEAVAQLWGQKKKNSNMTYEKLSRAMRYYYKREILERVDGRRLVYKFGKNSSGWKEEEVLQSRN
# Method in brief: as §1
# CRX = CRX (Homo sapiens, UniProt O43186 1-299); details: protein: recombinant; tags: N-terminal GST; dsDNA, one strand shown
# Method in brief: as §1
# ETV1 = ETV1 (Homo sapiens, UniProt P50549 1-477); details: protein: recombinant; tags: N-terminal GST; dsDNA, one strand shown
# Method in brief: as §1
# ERF = biological target: T6, ERF (Homo sapiens, UniProt P50548 1-548); details: protein: recombinant; tags: N-terminal GST; dsDNA, one strand shown
# T6 sequence: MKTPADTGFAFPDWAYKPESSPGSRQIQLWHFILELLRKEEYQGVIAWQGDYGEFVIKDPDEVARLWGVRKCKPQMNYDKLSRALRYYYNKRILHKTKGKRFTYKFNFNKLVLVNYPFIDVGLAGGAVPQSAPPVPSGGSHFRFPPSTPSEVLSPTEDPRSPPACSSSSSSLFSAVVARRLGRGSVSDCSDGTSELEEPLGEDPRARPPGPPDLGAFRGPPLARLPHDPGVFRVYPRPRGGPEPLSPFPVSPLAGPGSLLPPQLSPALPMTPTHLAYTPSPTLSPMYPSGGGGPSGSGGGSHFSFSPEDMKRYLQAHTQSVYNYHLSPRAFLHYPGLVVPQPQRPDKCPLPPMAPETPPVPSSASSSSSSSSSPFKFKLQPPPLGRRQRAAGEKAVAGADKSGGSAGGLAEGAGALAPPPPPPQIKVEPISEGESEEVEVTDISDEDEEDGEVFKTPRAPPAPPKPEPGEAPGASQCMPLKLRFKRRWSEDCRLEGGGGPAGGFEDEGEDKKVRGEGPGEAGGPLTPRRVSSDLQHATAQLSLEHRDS
# Method in brief: as §1
# ETV3L = biological target: T7, ETV3L (Homo sapiens, UniProt Q6ZN32 1-361); details: protein: recombinant; tags: N-terminal GST; dsDNA, one strand shown
# T7 sequence: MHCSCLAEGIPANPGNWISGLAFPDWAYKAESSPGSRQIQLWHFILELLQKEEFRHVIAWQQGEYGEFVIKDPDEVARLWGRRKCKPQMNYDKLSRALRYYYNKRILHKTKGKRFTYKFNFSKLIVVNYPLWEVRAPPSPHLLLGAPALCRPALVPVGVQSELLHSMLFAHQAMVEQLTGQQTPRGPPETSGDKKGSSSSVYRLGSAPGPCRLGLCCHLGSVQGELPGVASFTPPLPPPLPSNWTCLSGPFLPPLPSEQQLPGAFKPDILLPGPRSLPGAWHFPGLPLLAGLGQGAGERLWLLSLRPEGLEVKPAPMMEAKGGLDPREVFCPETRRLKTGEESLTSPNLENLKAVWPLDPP
# Method in brief: as §1
# ETS2 = biological target: T8, ETS2 (Homo sapiens, UniProt P15036 1-469); details: protein: recombinant; tags: N-terminal GST; dsDNA, one strand shown
# T8 sequence: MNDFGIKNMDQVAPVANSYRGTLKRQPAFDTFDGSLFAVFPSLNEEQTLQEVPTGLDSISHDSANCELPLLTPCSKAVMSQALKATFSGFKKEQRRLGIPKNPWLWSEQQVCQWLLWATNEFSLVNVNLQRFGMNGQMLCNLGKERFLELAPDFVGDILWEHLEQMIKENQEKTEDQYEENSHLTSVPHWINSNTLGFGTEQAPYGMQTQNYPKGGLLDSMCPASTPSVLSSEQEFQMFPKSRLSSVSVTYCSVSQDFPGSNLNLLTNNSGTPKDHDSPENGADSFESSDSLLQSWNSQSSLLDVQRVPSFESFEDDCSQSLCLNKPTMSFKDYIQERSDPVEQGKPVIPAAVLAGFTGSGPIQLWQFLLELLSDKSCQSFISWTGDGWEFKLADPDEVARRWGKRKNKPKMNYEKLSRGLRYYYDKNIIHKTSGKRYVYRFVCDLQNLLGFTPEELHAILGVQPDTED
# Method in brief: as §1
# SPDEF = biological target: T9, SPDEF (Homo sapiens, UniProt O95238 1-335); details: protein: recombinant; tags: N-terminal GST; dsDNA, one strand shown
# T9 sequence: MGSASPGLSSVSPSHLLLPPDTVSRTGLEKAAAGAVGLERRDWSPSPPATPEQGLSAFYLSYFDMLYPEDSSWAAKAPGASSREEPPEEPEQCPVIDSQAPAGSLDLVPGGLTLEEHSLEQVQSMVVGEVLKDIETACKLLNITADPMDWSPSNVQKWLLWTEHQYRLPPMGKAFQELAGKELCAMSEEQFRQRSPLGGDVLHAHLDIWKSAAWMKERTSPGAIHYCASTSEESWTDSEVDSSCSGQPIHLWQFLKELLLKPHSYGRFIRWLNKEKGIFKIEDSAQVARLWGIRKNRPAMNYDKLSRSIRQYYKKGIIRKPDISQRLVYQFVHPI
# Method in brief: as §1
# ETV7 = biological target: T10, ETV7 (Homo sapiens, UniProt Q9Y603 1-341); details: protein: recombinant; tags: N-terminal GST; dsDNA, one strand shown
# T10 sequence: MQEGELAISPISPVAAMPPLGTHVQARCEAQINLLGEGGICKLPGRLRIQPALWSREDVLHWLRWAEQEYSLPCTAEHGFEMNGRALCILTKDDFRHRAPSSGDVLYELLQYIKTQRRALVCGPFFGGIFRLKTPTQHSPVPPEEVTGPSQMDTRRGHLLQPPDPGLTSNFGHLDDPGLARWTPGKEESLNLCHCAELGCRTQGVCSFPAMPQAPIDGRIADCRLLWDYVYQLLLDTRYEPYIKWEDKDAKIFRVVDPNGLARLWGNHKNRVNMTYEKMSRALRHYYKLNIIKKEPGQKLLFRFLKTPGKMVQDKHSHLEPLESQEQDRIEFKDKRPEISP
# Method in brief: as §1
# ELF5 = biological target: T11, ELF5 (Homo sapiens, UniProt Q9UKW6-2 1-255); details: protein: recombinant; tags: N-terminal GST; dsDNA, one strand shown
# T11 sequence: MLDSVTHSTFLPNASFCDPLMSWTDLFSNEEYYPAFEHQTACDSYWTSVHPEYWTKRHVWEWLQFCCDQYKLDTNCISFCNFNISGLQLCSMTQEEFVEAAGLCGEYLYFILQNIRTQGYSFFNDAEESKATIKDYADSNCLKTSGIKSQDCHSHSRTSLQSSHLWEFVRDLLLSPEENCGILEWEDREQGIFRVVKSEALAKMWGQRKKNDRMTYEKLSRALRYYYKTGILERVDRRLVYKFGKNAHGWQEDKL
# Method in brief: as §1
# ETV3 = biological target: T12, ETV3 (Homo sapiens, UniProt P41162-2 1-143); details: protein: recombinant; tags: N-terminal GST; dsDNA, one strand shown
# T12 sequence: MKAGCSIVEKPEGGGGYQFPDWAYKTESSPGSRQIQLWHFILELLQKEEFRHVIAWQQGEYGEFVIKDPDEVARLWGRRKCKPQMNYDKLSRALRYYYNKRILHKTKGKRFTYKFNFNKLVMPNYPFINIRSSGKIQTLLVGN
# Method in brief: as §1
# ETV6 = ETV6 (Homo sapiens, UniProt P41212 1-452); details: protein: recombinant; tags: N-terminal GST; dsDNA, one strand shown
# Method in brief: as §1
# Sequence of ETV1 (P50549 whole entry): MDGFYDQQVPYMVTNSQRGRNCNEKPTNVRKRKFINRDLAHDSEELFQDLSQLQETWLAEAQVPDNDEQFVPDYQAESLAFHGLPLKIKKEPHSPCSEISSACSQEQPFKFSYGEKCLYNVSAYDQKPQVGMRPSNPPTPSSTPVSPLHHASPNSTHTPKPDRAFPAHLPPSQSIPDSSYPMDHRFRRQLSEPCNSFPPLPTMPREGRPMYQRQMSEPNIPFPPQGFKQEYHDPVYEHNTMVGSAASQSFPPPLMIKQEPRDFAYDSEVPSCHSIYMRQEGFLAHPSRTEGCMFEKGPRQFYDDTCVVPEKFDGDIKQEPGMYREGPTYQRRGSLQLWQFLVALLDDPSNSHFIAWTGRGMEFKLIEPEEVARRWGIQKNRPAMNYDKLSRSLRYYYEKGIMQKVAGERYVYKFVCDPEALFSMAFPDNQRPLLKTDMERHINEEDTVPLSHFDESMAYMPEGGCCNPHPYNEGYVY
# Sequence of HSF1 (Q00613 whole entry): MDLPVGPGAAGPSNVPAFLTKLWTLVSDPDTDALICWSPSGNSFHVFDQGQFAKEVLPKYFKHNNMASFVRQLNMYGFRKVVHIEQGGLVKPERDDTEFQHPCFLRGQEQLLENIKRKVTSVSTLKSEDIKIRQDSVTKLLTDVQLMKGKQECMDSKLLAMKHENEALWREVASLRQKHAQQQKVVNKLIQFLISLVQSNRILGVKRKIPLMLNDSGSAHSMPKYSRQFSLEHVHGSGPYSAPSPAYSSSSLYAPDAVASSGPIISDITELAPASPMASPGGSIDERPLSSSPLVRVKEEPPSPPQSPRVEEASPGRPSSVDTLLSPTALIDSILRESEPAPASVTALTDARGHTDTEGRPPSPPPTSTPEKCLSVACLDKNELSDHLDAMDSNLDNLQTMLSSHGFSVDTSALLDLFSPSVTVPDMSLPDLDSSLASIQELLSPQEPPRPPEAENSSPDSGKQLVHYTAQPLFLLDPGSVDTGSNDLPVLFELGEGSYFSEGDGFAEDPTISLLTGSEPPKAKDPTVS
# Sequence of CRX (O43186 whole entry): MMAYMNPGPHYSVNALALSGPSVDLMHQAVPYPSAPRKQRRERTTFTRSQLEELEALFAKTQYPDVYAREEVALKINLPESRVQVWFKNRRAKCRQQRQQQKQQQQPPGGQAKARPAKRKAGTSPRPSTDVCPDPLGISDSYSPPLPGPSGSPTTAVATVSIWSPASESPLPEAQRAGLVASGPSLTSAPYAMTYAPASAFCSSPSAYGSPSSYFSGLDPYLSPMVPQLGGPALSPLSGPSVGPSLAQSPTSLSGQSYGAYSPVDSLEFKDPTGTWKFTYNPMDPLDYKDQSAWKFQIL
# Sequence of ELF4 (Q99607 whole entry): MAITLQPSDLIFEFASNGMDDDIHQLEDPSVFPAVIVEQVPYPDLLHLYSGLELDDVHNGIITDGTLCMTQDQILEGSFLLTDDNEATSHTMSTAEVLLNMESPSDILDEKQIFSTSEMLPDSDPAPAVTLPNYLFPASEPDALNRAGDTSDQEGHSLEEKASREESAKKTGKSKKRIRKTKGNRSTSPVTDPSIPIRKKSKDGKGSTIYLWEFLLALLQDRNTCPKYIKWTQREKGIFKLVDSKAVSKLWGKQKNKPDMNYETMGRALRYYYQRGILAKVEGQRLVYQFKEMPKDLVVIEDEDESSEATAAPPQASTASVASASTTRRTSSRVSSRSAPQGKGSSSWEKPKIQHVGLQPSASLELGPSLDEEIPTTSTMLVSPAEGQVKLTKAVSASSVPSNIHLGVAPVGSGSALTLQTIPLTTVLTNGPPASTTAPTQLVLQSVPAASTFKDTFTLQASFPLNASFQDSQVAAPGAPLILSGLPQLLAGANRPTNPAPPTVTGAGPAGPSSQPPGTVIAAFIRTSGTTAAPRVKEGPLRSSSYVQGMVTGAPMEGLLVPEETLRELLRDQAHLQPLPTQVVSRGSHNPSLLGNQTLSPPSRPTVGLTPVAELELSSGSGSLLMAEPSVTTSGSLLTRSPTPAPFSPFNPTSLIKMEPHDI
# Sequence of ETV6 (P41212 whole entry): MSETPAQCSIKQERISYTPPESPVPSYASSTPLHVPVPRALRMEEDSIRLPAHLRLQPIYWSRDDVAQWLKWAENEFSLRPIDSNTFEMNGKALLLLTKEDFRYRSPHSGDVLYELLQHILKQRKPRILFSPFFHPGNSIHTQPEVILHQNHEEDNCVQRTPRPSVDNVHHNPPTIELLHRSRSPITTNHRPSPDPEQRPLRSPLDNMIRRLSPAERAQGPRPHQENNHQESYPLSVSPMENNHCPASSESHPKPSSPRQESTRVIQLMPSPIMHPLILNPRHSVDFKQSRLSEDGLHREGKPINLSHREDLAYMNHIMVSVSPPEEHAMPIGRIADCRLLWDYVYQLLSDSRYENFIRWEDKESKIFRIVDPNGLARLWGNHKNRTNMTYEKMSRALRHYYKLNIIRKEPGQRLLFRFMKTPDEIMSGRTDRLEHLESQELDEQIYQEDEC
# Sequence of ETV5 (P41161 whole entry): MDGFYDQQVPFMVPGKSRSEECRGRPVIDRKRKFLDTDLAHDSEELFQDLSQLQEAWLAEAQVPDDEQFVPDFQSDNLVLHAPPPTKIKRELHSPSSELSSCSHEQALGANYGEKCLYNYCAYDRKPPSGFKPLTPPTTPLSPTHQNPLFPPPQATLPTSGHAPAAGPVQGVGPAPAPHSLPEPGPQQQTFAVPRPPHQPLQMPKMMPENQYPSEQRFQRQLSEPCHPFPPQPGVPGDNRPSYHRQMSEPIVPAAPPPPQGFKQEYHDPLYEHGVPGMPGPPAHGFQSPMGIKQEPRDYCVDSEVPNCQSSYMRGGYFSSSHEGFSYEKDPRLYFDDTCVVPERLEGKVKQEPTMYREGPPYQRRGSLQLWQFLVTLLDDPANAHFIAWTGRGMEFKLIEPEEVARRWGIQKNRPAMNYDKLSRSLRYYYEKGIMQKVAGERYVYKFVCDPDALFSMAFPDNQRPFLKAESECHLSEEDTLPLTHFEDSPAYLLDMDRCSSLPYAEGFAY
sequence,measurement,setting,value
AACATT,binding signal,FEV,"1.2 fold enrichment (6-mer frequency, TF over GST control)"
same,binding signal,ETV5,"1.31 fold enrichment (6-mer frequency, TF over GST control)"
same,binding signal,HSF1,"1.99 fold enrichment (6-mer frequency, TF over GST control)"
same,binding signal,SPIC,"1.21 fold enrichment (6-mer frequency, TF over GST control)"
same,binding signal,ELF4,"1.29 fold enrichment (6-mer frequency, TF over GST control)"
same,binding signal,ELK4,"1.31 fold enrichment (6-mer frequency, TF over GST control)"
same,binding signal,ETV2,"1.29 fold enrichment (6-mer frequency, TF over GST control)"
same,binding signal,ELF3,"1.33 fold enrichment (6-mer frequency, TF over GST control)"
same,binding signal,CRX,"1.34 fold enrichment (6-mer frequency, TF over GST control)"
same,binding signal,ETV1,"1.29 fold enrichment (6-mer frequency, TF over GST control)"
same,binding signal,ERF,"1.33 fold enrichment (6-mer frequency, TF over GST control)"
same,binding signal,ETV3L,"1.34 fold enrichment (6-mer frequency, TF over GST control)"
same,binding signal,ETS2,"1.29 fold enrichment (6-mer frequency, TF over GST control)"
same,binding signal,SPDEF,"1.16 fold enrichment (6-mer frequency, TF over GST control)"
same,binding signal,ETV7,"1.36 fold enrichment (6-mer frequency, TF over GST control)"
same,binding signal,ELF5,"1.3 fold enrichment (6-mer frequency, TF over GST control)"
same,binding signal,ETV3,"1.32 fold enrichment (6-mer frequency, TF over GST control)"
same,binding signal,ETV6,"1.39 fold enrichment (6-mer frequency, TF over GST control)"
